From PubChem BioAssay AID504834 (National Center for Advancing Translational Sciences (NCATS), 2011) come the findings set out here.

The structures appear in SMILES notation. About 22,000 (6.9%) of roughly 320,000 compounds were called active. Another 27% or so got no clear call; they are omitted. What follows is part of a selection rich in actives, with near analogues and random picks from the rest. Values without a mark were called inactive. Calls follow the shape of the dose curve; as a rule, active = well fitted inhibition curve with a large enough effect; inconclusive = small, poorly fitted or top-dose-only effect, or another doubt; inactive = no such curve, though single readings can be large or run the other way.
% is scaled to controls: 0 for no effect and ±100 for the full control effect; potency is read from the fitted curve at half-maximal effect.

This experiment can be described thus: Primary qHTS for delayed death inhibitors of the malarial parasite plastid, 96 hour incubation. As to conditions: P. falciparum luciferase reporter growth; series mostly up to 28.7 µM; activity change, negative = inhibition: at the top concentration. An excerpt: The goal of this screen is to discover new antimalarial compounds that act by inhibiting the development of the apicoplast in the malarial parasite Plasmodium falciparum. The biochemical processes that make this organelle essential for erythrocytic stage parasites are not well understood. However, antibiotics such as azithromycin and tetracycline, which target the apicoplast translational machinery, have a potent antimalarial effect.
We have developed a cell-based assay that measures parasite growth based on the expression of an integrated copy of a firefly luciferase reporter. To detect small molecules that cause this "delayed death" phenotype, erythrocytes infected with the luciferase-expressing parasites were incubated with compounds for either one or two generations, corresponding to 48 and 96 hours, respectively. Compounds that inhibit parasite growth in the second generation, but not the first, should be enriched in antimalarials that target the apicoplast. Growth inhibition is detected by a decrease in luciferase activity.
Assay Provider: David Fidock and Eric Ekland, Columbia University
Keywords: NIH Roadmap, MLPCN, MLI, MLSMR, qHTS, NCGC, qHTS, malaria, luciferase, viability
Four microliters of infected erythrocytes (2% hematocrit, 0.05% parasitemia final concentration) in culture medium were dispensed and the plates incubated for 96 hours at 37 C in 5% CO2. Two microliters of luciferase detection reagent was added and luminescence was detected by a ViewLux (PerkinElmer) reader.
In the case of `CCn1c(-c2ccoc2C)n[nH]c1=S`, the “activity change, negative = inhibition” value was -2.97%.
With `O=C(c1ccc(Cl)s1)N(Cc1nnc(-c2ccccc2Cl)o1)C1CC1`, the “activity change, negative = inhibition” value was 9.37%.
Consider `Cc1n[nH]c(=O)c2c(NC(=O)COC(=O)c3ncc(Cl)c(Cl)c3Cl)oc(C)c12`, for which the “activity change, negative = inhibition” value was 22%.
For `Cc1ccc(-c2nc3c(cnn3-c3ccccc3)c(=O)o2)cc1`, the “activity change, negative = inhibition” value was -5.05%.
In the case of `COc1ccccc1NC(=O)CSc1nnc(Cc2cccn2C)n1-c1ccc(F)cc1`, the “activity change, negative = inhibition” value was 29.7%.
Take `Cc1noc(C)c1C(=O)NCC1COc2ccccc2O1` (stereo not given): the “activity change, negative = inhibition” value is 12.1%.
As for `Cc1cccc(C)c1NC(=O)CS(=O)CC(=O)N1CCN(c2ccccc2)CC1` (stereo not given), the “activity change, negative = inhibition” value was 36.4%.
As for `CCOCCCNC(=S)Nc1ccc2nc(N3CCN(CC)CC3)cc(C)c2c1`, the “activity change, negative = inhibition” value is 6.14%.
Regarding `Cc1ccc(-c2nnc(Nc3ccc(C(=O)N(C)C)cc3)c3ccccc23)cc1S(N)(=O)=O`, the “activity change, negative = inhibition” value was -0.164%.
Turning to `COc1ccc(NC(=O)C2CCCN(S(=O)(=O)c3cccc4cccnc34)C2)cc1` (stereo not given), the Potency entry is “inactive”.
Same read-out and setting: the result for `COC(=O)c1c(NC(=O)COc2ccc(Cl)cc2Cl)sc2c1CC(C)(C)NC2(C)C` reads 6.57 µM (active).
Regarding `Cc1cc(=O)oc2cc(NC(=O)C(C)Oc3ccccc3)ccc12` (stereo not given), the “activity change, negative = inhibition” value is 35.7%.
Still for that read-out and setting: then `COc1cccc2c(N/N=C/c3ccco3)cc(C)nc12`, with 27.3%.
As for `CN(CC(=O)NCc1ccc2c(c1)OCO2)CC(=O)Nc1ccc(F)c(F)c1F`, the “activity change, negative = inhibition” value is -27.8%.
`CC(C)[C@H](NC(=O)N1CCn2c1nc1ccccc12)C(=O)NCc1ccc2c(c1)OCO2`: the “activity change, negative = inhibition” value is 1.93%.
As to `Cc1ccc(-n2ncc3c(=O)[nH]cnc32)c(C)c1`, the Potency is 14.7 µM (active).
Consider `N#C/C(=C\c1cccnc1)C(=O)Nc1ccc(SC(F)F)cc1`, for which the “activity change, negative = inhibition” value was 0.243%.
Turning to `O=C(NCC1CCCO1)c1ccc(S(=O)(=O)Nc2ccc(F)cc2)cc1` (stereo not given), the “activity change, negative = inhibition” value is 33.4%.
On to `O=C(OCCN1C(=O)c2ccccc2C1=O)Oc1ccccc1`, for which the “activity change, negative = inhibition” value is -2.14%.
In the case of `COC(=O)c1cc(OCC(=O)NC2CCCc3ccccc32)cc(C(=O)OC)c1` (stereo not given), the “activity change, negative = inhibition” value was 4.97%.
On to `Nc1nnnn1/N=C/c1cccs1`, for which the Potency was 1.85 µM (active).
Turning to `CN1CCN(c2ccc(NC(=O)COc3ccc(Cl)cc3Cl)cc2)CC1`, the “activity change, negative = inhibition” value is -18.7%.
Turning to `CCc1c(C)sc(NC(=O)/C=C/c2ccc3c(c2)OCO3)c1C(=O)OC`, the “activity change, negative = inhibition” value is 44.7%.
For the molecule `COc1ccc(Cl)cc1-n1c(C)cc(C(=O)OCC(=O)N2CC(=O)Nc3ccccc32)c1C`, the Potency is 4.15 µM (active).
Turning to `O=C(NCCc1nnc2ccc(SCC(=O)N3CCOCC3)nn12)c1ccccc1`, the “activity change, negative = inhibition” value is 41.2%.
On to `COc1ccccc1C(=O)NNC(=O)c1ccc(NC(=O)c2ccccc2)cc1`, for which the “activity change, negative = inhibition” value was 19.4%.
Regarding `Cc1cc(C)nc(NS(=O)(=O)c2ccc(N3C(=O)C4CCCCC4C3=O)cc2)n1` (stereo not given), the “activity change, negative = inhibition” value is 77.2%.
Take `CCOc1ccc(C(=O)NC2CCN(S(=O)(=O)CC)CC2)cc1`: the Potency was 2.33 µM (active).
With `COC(=O)C1CCCCN1C(=O)c1ccc(OC2CCN(C(C)=O)CC2)c(OC)c1` (stereo not given), the Potency is 11.7 µM (active).
As to `COc1ccc(/C=N/n2nnnc2N)cc1OC`, the “activity change, negative = inhibition” value is 0%.
Consider `O=C(O)CCn1c(Cc2ccccc2)nc2ccccc21`, for which the “activity change, negative = inhibition” value is -16.9%.
With `COc1ccc(NS(=O)(=O)c2ccc(C)c(C(=O)NNC(=O)c3csc(N4CCOCC4)n3)c2)cc1`, the “activity change, negative = inhibition” value is -1.4%.
Take `O=C(O)CCn1c(O)c(C=C2N=c3ccccc3=N2)sc1=S`: the Potency is 4.65 µM (active).
As for `O=C(CNS(=O)(=O)c1ccccc1)N1CCN(C(=O)c2ccco2)CC1`, the “activity change, negative = inhibition” value is 33.3%.
On to `COc1cc(N2C(=O)CSC2=S)cc(OC)c1OC`, for which the “activity change, negative = inhibition” value is 8.02%.
Consider `Nc1ccn(C2CC(O)C(CO)O2)c(=O)n1` (stereo not given), for which the “activity change, negative = inhibition” value is 60.4%.
For the molecule `O=C(Nc1ccc(Cl)cc1)N1CCc2[nH]c3ccccc3c2C1`, the “activity change, negative = inhibition” value was 0%.
Consider `Cc1cc(OC(=O)c2ccc(OC(C)C)cc2)c([N+](=O)[O-])c(=O)[nH]1`, for which the “activity change, negative = inhibition” value was -13.8%.
On the same count and under the same terms, then `O=C(COC(=O)c1ccccc1F)Nc1cc(S(=O)(=O)N2CCOCC2)ccc1N1CCCC1`, with -15.9%; and `O=C(NCCc1ccc(Cl)cc1)C1CCCN1C(=O)NCc1ccccc1` (stereo not given), with 34.6%; and `CN(CC(=O)Nc1ccc(F)cc1)CC(=O)N1CCCCC1`, with -15%.
For `COc1cccc(C2=CC(=O)C[C@H](c3ccc(F)cc3)C2)c1OC`, the “activity change, negative = inhibition” value was 1.99%.
Same read-out and setting: the result for `Cc1ccc(C(=O)COC(=O)CCN2C(=O)C3C4CCC(C4)C3C2=O)cc1C` (stereo not given) reads 42.2%.
On to `CCOC(=O)NN1C(=O)c2ccccc2NC1c1cccc(O)c1` (stereo not given), for which the “activity change, negative = inhibition” value is 18.3%.
On to `Cc1ccc(S(=O)(=O)N(C)CC(=O)NC2CCCC2)cc1`, for which the “activity change, negative = inhibition” value was -4.78%.
Take `COc1cccc(NC(=O)C2CCCN(c3ncnc4c3nc3n4CCCCC3)C2)c1` (stereo not given): the Potency was 8.28 µM (active).
For the molecule `COc1ccc(NC(=O)C(C)N2c3cccc4cccc(c34)S2(=O)=O)c(OC)c1` (stereo not given), the Potency was 2.94 µM (active).
For the molecule `Cc1nnc(Sc2nc3c(c(=O)[nH]c(=O)n3C)n2Cc2ccccc2)s1`, the “activity change, negative = inhibition” value was -11.4%.
With `CCOc1ccccc1OCCCNCc1ccccc1`, the “activity change, negative = inhibition” value is 28.2%.
In the case of `COc1ccccc1CNC(=O)CSc1nc(=O)n(Cc2ccncc2)c2c1CCC2`, the Potency is 14.7 µM (active).
